Results published in PubChem BioAssay (EPA / NIEHS).
Active and inactive are the calls of the source. The calls were made as follows: active = hit-call score of the fitted dose curve at least 0.9, where 1 is the maximum; inactive = score below 0.9.

Legend:
[1] = read-out: Human Leukocyte Antigen - DR isotype (HLADR), HLA-DRA (gene 3122); assay: BSK_BE3C_HLADR: BioMAP Diversity Plus: BE3C Assay for Human Leukocyte Antigen - DR isotype (HLADR) Biomarker Activity (AID 2283032); conditions: primary human bronchial epithelial cells; actives raise or lower the signal
Outline: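 BioMAP BE3C format: human bronchial epithelium, 24 h compound treatment, ELISA detection of HLA-DR, with bidirectional analysis relative to DMSO.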

[2] = read-out: Vascular cell adhesion molecule 1 (VCAM1), VCAM1 (gene 7412); assay: BSK_4H_VCAM1: BioMAP Diversity Plus: 4H Assay for Vascular cell adhesion molecule 1 (VCAM1) Biomarker Activity (AID 2283033); conditions: primary human endothelial cells (HUVEC); actives raise or lower the signal
Outline: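 In this human endothelial (HUVEC) system, biomarker ELISA was run 24 h after compound addition, and total protein in parallel wells was assessed by SRB at 560 nm; DMSO served as negative control.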

[3] = read-out: Interferon-gamma inducible Protein 10 (IP10), CXCL10 (gene 3627); assay: BSK_BE3C_IP10: BioMAP Diversity Plus: BE3C Assay for Interferon-gamma inducible Protein 10 (IP10) Biomarker Activity (AID 2283034); conditions: primary human bronchial epithelial cells; actives raise or lower the signal
Outline: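 BE3C cells (human bronchial epithelial, primary); 24 h exposure; ELISA for IP-10; DMSO-referenced bidirectional fit.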

[4] = read-out: Monokine induced gamma interferon (MIG), CXCL9 (gene 4283); assay: BSK_BE3C_MIG: BioMAP Diversity Plus: BE3C Assay for Monokine induced gamma interferon (MIG) Biomarker Activity (AID 2283035); conditions: primary human bronchial epithelial cells; actives raise or lower the signal
Outline: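 hu bronchial epithelial 1° cells, 24 h cpd; MIG by ELISA; bidirectional fit, DMSO = baseline.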

[5] = read-out: Transforming growth factor beta 1 (TGFb1), TGFB1 (gene 7040); assay: BSK_BE3C_TGFb1: BioMAP Diversity Plus: BE3C Assay for Transforming growth factor beta 1 (TGFb1) Biomarker Activity (AID 2283036); conditions: primary human bronchial epithelial cells; actives raise or lower the signal
Outline: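 TGF-b1 measured via ELISA, 24 h after chemical dosing of human bronchial epithelial cells (BE3C). Overt cytotoxicity assessed in parallel by SRB (0.1%, TCA-fixed, 560 nm); analysis bidirectional relative to DMSO.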

[6] = read-out: Plasminogen activator inhibitor-1 (PAI1), SERPINE1 (gene 5054); assay: BSK_BE3C_PAI1: BioMAP Diversity Plus: BE3C Assay for Plasminogen activator inhibitor-1 (PAI1) Biomarker Activity (AID 2283037); conditions: primary human bronchial epithelial cells; actives raise or lower the signal
Outline: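 In this multiplexed primary-cell system, bronchial epithelial cells receive test chemical and are sampled at 24 h. PAI-1 is read by ELISA, with DMSO serving as negative control for bidirectional fitting.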

[7] = read-out: urokinase plasminogen activator (uPA), PLAU (gene 5328); assay: BSK_BE3C_uPA: BioMAP Diversity Plus: BE3C Assay for urokinase plasminogen activator (uPA) Biomarker Activity (AID 2283038); conditions: primary human bronchial epithelial cells; actives raise or lower the signal
Outline: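 Human primary bronchial epithelial cells were exposed to chemical for 24 h, then uPA levels were measured by ELISA. Responses were fitted bidirectionally against DMSO as negative control and baseline. Parallel SRB staining of total protein gauged overt cytotoxicity.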

[8] = read-out: Urokinase-type plasminogen activator receptor (uPAR), PLAUR (gene 5329); assay: BSK_BE3C_uPAR: BioMAP Diversity Plus: BE3C Assay for Urokinase-type plasminogen activator receptor (uPAR) Biomarker Activity (AID 2283039); conditions: primary human bronchial epithelial cells; actives raise or lower the signal
Outline: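 Chemically treated human bronchial epithelial cells (lung primary) are assayed for uPAR by ELISA after 24 h, with data fitted in both directions using DMSO as negative control.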

[9] = read-out: Interleukin-6 (IL6), IL6 (gene 3569); assay: BSK_CASM3C_IL6: BioMAP Diversity Plus: CASM3C Assay for Interleukin-6 (IL6) Biomarker Activity for (AID 2283040); conditions: primary human coronary artery smooth muscle cells; actives raise or lower the signal
[10] = read-out: Tissue plasminogen activator (tPA), PLAT (gene 5327); assay: BSK_BE3C_tPA: BioMAP Diversity Plus: BE3C Assay for Tissue plasminogen activator (tPA) Biomarker Activity (AID 2283041); conditions: primary human bronchial epithelial cells; actives raise or lower the signal
Outline: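 Using human lung primary bronchial epithelial cells, tPA was measured by ELISA 24 h after dosing; data fitted relative to DMSO.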

[11] = read-out: Interleukin-8 (IL8), CXCL8 (gene 3576); assay: BSK_CASM3C_IL8: BioMAP Diversity Plus: CASM3C Assay for Interleukin-8 (IL8) Biomarker Activity (AID 2283042); conditions: primary human coronary artery smooth muscle cells; actives raise or lower the signal;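 also: IL-8 protein level quantified by ELISA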
[12] = read-out: Human Leukocyte Antigen - DR isotype (HLADR), HLA-DRA (gene 3122); assay: BSK_CASM3C_HLADR: BioMAP Diversity Plus: CASM3C Assay for Human Leukocyte Antigen - DR isotype (HLADR) Biomarker Activity (AID 2283043); conditions: primary human coronary artery smooth muscle cells; actives raise or lower the signal;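 also: cell-surface HLA-DR protein level quantified by ELISA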
[13] = read-out: Macrophage colony-stimulating factor (MCSF), CSF1 (gene 1435); assay: BSK_CASM3C_MCSF: BioMAP Diversity Plus: CASM3C Assay for Macrophage colony-stimulating factor (MCSF) Biomarker Activity (AID 2283044); conditions: primary human coronary artery smooth muscle cells; actives raise or lower the signal;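 also: M-CSF protein amount quantified by ELISA after 24 h exposure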
[14] = read-out: Low-density lipoprotein receptor (LDLR), LDLR (gene 3949); assay: BSK_CASM3C_LDLR: BioMAP Diversity Plus: CASM3C Assay for Low-density lipoprotein receptor (LDLR) Biomarker Activity (AID 2283045); conditions: primary human coronary artery smooth muscle cells; actives raise or lower the signal;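 also: LDLR protein level on the cell surface quantified by ELISA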
[15] = read-out: Monocyte Chemoattractant Protein-1 (MCP1), CCL2 (gene 6347); assay: BSK_CASM3C_MCP1: BioMAP Diversity Plus: CASM3C Assay for Monocyte Chemoattractant Protein-1 (MCP1) Biomarker Activity (AID 2283046); conditions: primary human coronary artery smooth muscle cells; actives raise or lower the signal;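 also: MCP-1 level quantified by ELISA 24 h after dosing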
[16] = BSK_CASM3C_Proliferation: Cell Proliferation Assessment in the BioMAP Diversity Plus: CASM3C Assay (AID 2283047); conditions: primary human coronary artery smooth muscle cells;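 also: sulforhodamine B total protein stain as relative cell number at 560 nm; sub-confluent cells exposed 48 h before staining; fitted both ways against DMSO so gain or loss of cell number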
[17] = read-out: Monokine induced gamma interferon (MIG), CXCL9 (gene 4283); assay: BSK_CASM3C_MIG: BioMAP Diversity Plus: CASM3C Assay for Monokine induced gamma interferon (MIG) Biomarker Activity (AID 2283048); conditions: primary human coronary artery smooth muscle cells; actives raise or lower the signal
[18] = read-out: serum amyloid A (SAA), SAA1 (gene 6288); assay: BSK_CASM3C_SAA: BioMAP Diversity Plus: CASM3C Assay for serum amyloid A (SAA) Biomarker Activity (AID 2283049); conditions: primary human coronary artery smooth muscle cells; actives raise or lower the signal;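 also: SAA protein level quantified by ELISA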
[19] = BSK_CASM3C_SRB: Viability Assessment in the BioMAP Diversity Plus: CASM3C Assay (AID 2283050); conditions: primary human coronary artery smooth muscle cells;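 also: total protein by SRB staining as cytotoxicity measure in parallel cultures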
[20] = read-out: Thrombomodulin, THBD (gene 7056); assay: BSK_CASM3C_Thrombomodulin: BioMAP Diversity Plus: CASM3C Assay for Thrombomodulin Biomarker Activity (AID 2283051); conditions: primary human coronary artery smooth muscle cells; actives raise or lower the signal;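 also: thrombomodulin protein level measured by ELISA 24 h after dosing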

Measured: AC50

O=C(O)CCCCC(=O)O
inactive: [1] | [2] | [3] | [4] | [5] | [6] | [7] | [8] | [9] | [10] | [11] | [12] | [13] | [14] | [15] | [16] | [17] | [18] | [19] | [20]

CCOc1ccc2c(c1)C(C)=CC(C)(C)N2
inactive: [1] | [2] | [3] | [4] | [5] | [6] | [7] | [8] | [9] | [10] | [11] | [12] | [13] | [14] | [15] | [16] | [17] | [18] | [19] | [20]

CC(C)c1ccc(C(=O)N=C(N)N)cc1S(C)(=O)=O
inactive: [1] | [2] | [3] | [4] | [5] | [6] | [7] | [8] | [9] | [10] | [11] | [12] | [13] | [14] | [15] | [16] | [17] | [18] | [19] | [20]

CCc1c(C(=O)NN2CCCCC2)nn(-c2ccc(Cl)cc2Cl)c1-c1ccc(Br)cc1
inactive: [4] | [5] | [9] | [11] | [13] | [14] | [17] | [18] | [20]
active: [1] 11 µM | [2] 9.11 µM | [3] 24 µM | [6] 11 µM | [7] 33.3 µM | [8] 14.4 µM | [10] 20 µM | [12] 29.9 µM | [15] 33.8 µM | [16] 20.2 µM | [19] 16.8 µM

Nc1ccccc1N
active: [2] 4.07 µM
inactive: [1] | [3] | [4] | [5] | [6] | [7] | [8] | [9] | [10] | [11] | [12] | [13] | [14] | [15] | [16] | [17] | [18] | [19] | [20]

Cc1nc(C)nc(N2C[C@@H](C)N(c3ccnc([C@@H](C)O)n3)[C@@H](C)C2)n1
inactive: [1] | [2] | [3] | [4] | [5] | [6] | [7] | [8] | [9] | [10] | [11] | [12] | [13] | [14] | [15] | [16] | [17] | [18] | [19] | [20]

Oc1ccc2c(c1)OC[C@@H](N1CCC(O)(c3ccc(F)cc3)CC1)[C@H]2O
inactive: [1] | [2] | [3] | [4] | [5] | [6] | [7] | [8] | [9] | [10] | [11] | [12] | [13] | [14] | [15] | [16] | [17] | [18] | [19] | [20]

CC(=O)C(C)=CC1C(C)=CCCC1(C)C (stereo not given)
inactive: [1] | [2] | [3] | [4] | [5] | [6] | [7] | [8] | [9] | [10] | [11] | [12] | [13] | [14] | [15] | [16] | [17] | [18] | [19] | [20]

O=C(O)Cc1ccccc1Nc1c(Cl)cccc1Cl
inactive: [1] | [2] | [3] | [4] | [5] | [6] | [7] | [8] | [9] | [10] | [11] | [12] | [13] | [14] | [15] | [16] | [17] | [18] | [19] | [20]

CCOC(=O)C(C)(C)Oc1ccc(Cl)cc1
inactive: [1] | [2] | [3] | [4] | [5] | [6] | [7] | [8] | [9] | [10] | [11] | [12] | [13] | [14] | [15] | [16] | [17] | [18] | [19] | [20]

O=C(OCCCCCOC(=O)c1ccccc1)c1ccccc1
inactive: [1] | [2] | [3] | [4] | [5] | [6] | [7] | [8] | [9] | [10] | [11] | [12] | [13] | [14] | [15] | [16] | [17] | [18] | [19] | [20]

CN[C@H]1CC[C@@H](c2ccc(Cl)c(Cl)c2)c2ccc(S(N)(=O)=O)cc21
inactive: [20]
active: [1] 31.4 µM | [2] 17.3 µM | [3] 37 µM | [4] 36.7 µM | [5] 31.1 µM | [6] 32.5 µM | [7] 31.1 µM | [8] 30.2 µM | [9] 33.1 µM | [10] 13 µM | [11] 35.3 µM | [12] 32.5 µM | [13] 28.2 µM | [14] 34.8 µM | [15] 30.4 µM | [16] 14.7 µM | [17] 31.2 µM | [18] 36 µM | [19] 31.3 µM

CC(=O)OC/C=C(\C)CCC=C(C)C
inactive: [1] | [2] | [3] | [4] | [5] | [6] | [7] | [8] | [9] | [10] | [11] | [12] | [13] | [14] | [15] | [16] | [17] | [18] | [19] | [20]

COc1cc(C=O)ccc1O
inactive: [1] | [2] | [3] | [4] | [5] | [6] | [7] | [8] | [9] | [10] | [11] | [12] | [13] | [14] | [15] | [16] | [17] | [18] | [19] | [20]
